The OligoGym collection
Further: reference of the scale not given here.

Each sequence was assayed against FANCF (assay: pooled miR-30 sensor sort-seq; sequence = guide strand). Details: shRNA.
For TCTATAGCCATTGAAGCGCAGC, the sensor-assay potency score (higher = more potent) was -1.1.
Sequence TACTTCAAAATCTCCATCCTGC has a sensor-assay potency score (higher = more potent) of 0.811.
With ATAGACAGGAGACAGCGCTGGG the sensor-assay potency score (higher = more potent) was -0.33.
Sequence TTATCTTTCAGAGGTGGAGGGG has a sensor-assay potency score (higher = more potent) of -0.733.
TTCAAAATCTCCATCCTGCGCT gave a sensor-assay potency score (higher = more potent) of 0.034.

The sequences below were run against FANCG in the same assay as above. Details: shRNA.
In the case of TTGGGCACCCAGTTGAACCCAG, the sensor-assay potency score (higher = more potent) is reported as -0.577.
With TACCTCAATGAGAAACTGCGGG the sensor-assay potency score (higher = more potent) was -0.383.
Work on AAGTACAACAGTGCTCTCTGTG yielded a sensor-assay potency score (higher = more potent) of 0.113.
ATGAAGGCTGCTTAGTGCCTTG was tested, and the sensor-assay potency score (higher = more potent) was -0.886.
Work on AGTAAGTGTCTCGATTACCTGG yielded a sensor-assay potency score (higher = more potent) of -1.17.
